TDP1 cell noCPT: qHTS for Inhibitors of human tyrosyl-DNA phosphodiesterase 1 (TDP1): qHTS in cells in absence of CPT; DT40 Tdp1-/- hTDP1 cells, no CPT, ATP luminescence, 48 h; Potency, µM (top dose mostly 46.2 µM), actives largely listed as inhibitors; 15% of 420,000 active; AID 686978, 2013; further: nearly all actives have a fitted effect of over 55% in size
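DT40 Tdp1-/-;hTDP1 cells, no CPT (DMSO vehicle only), 400 cells/well; compounds pin-transferred; ≥48 hr, 37 °C; CellTiter-Glo 30 min RT dark, luminescence read.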
DT40 TDP1 CPT: DT40-hTDP1 cell growth loss with CPT; chicken DT40 Tdp1-/-;hTDP1 cells + 20 nM CPT, ATP luminescence, 48 h; Potency, µM (titrated, usually from 46.2 µM), actives largely listed as inhibitors; 12% of 420,000 active; further: nearly all actives have a fitted effect of over 55% in size
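Chicken DT40 Tdp1-/- cells stably complemented with human TDP1 were seeded at 400 cells/well in medium containing 20 nM camptothecin, exposed to pin-transferred compounds, and grown at 37 °C for at least 48 hr. Viability was read as ATP luminescence.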
KB-V1 cytotox: kills drug-selected multidrug resistant KB-V1 cells; Potency, µM (top dose mostly 46.1 µM), actives largely listed as cytotoxic; AID 1347076; KB-V1 MDR cells viability, CellTiter-Glo, 72 h; 3.4% of 400,000 active; further: nearly all actives have a fitted effect of over 60% in size
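Drug-selected KB-V1 cells, grown in DMEM lacking phenol red with 10% FBS, receive compound titrations; after three days at 37 degrees C, surviving cell ATP is quantified by CellTiter-Glo luminescence and responses normalized and curve-fitted.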
HT1080 IDH1KD tx: toxicity to HT-1080 IDH1 knockdown cells (counter line). HT-1080 IDH1 knockdown viability, ATP luminescence, 48 h. Potency, µM (titrated, usually from 46.1 µM), actives largely listed as cytotoxic. 2% of 360,000 active
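% activity derives from luminescence (CellTiter-Glo), normalised to DMSO and no-cell wells. HT-1080-IDH1KD cells, 750/well, had 48 h compound exposure at 37 °C.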
HT1080-NT tox: kills 2HG-producing HT-1080-NT fibrosarcoma cells. AID 686970. 1.6% of 360,000 active. Potency, µM (doses to about 46.1 µM), actives largely listed as cytotoxic. HT-1080-NT fibrosarcoma viability, CellTiter-Glo ATP luminescence, 48 h;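 further: NT is the 2HG producing partner of a matched IDH1 knockdown line; nearly all actives have a fitted effect of over 55% in size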
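Compounds were tested in concentration-response format on HT-1080-NT cells for 48 hours at 37 degrees C. Cell viability came from CellTiter-Glo luminescence; curves were classified by r2, response magnitude and activity.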
KB-3-1 tox: kills parental KB-3-1 adenocarcinoma cells; KB-3-1 viability, CellTiter-Glo ATP luminescence, 72 h; Potency, µM (doses to about 46.1 µM), most hits filed as cytotoxic; 1.4% of 400,000 active; AID 1347075; further: nearly all actives have a fitted effect of over 60% in size
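KB-3-1 parental drug-naive adenocarcinoma cells in DMEM/10% FBS, incubated 72 h at 37 C with pin-transferred compounds across a concentration series. Viability by CellTiter-Glo luminescence; concentration-response curves fitted after normalization.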
Each line names hits and unclear results; the compound was inactive in the other large screens. The list is not random: actives were taken first. Their share in the collection is about 19%. The call rests on the fitted dose curve; in most records, active means well fitted curve in the direction sought with a large enough effect; inconclusive means small, poorly fitted or top-dose-only effect, or another doubt; inactive means no such curve, though single readings can be large; an effect the other way counts as inactive or inconclusive.

COc1cccc(NC(=O)CSCc2nc3sc(C)c(C)c3c(=O)[nH]2)c1	none
CCOc1ccc(NC(=O)CCc2c(C)nc3c(-c4ccccc4)c(C)nn3c2C)cc1	TDP1 cell noCPT inconclusive (no result: HT1080 IDH1KD tx, HT1080-NT tox)
O=C(O)c1ccccc1C(=O)NNc1ccc(F)cc1	HT1080 IDH1KD tx 8.2µM, HT1080-NT tox inconclusive
Cc1ccc(SCC(=O)NNC(=O)c2ccccc2)c(C)c1	TDP1 cell noCPT inconclusive
COc1ccc2c(c1)c(C(=O)N/N=C/c1ccc(OC)c(OC)c1)c(C)n2C	TDP1 cell noCPT 11.6µM, DT40 TDP1 CPT 18.4µM
CCC/C=C/c1ccc(CN2C(C)C(=O)N(Cc3cn(CCC4OCCO4)nn3)CCS2(=O)=O)cc1 (configuration not stated)	TDP1 cell noCPT 15µM, DT40 TDP1 CPT inconclusive
COCCCNC(=O)C[C@@H]1C[C@@]2(C(=O)OC)CCCCC=C2N(CCC2=CCCCC2)C1=O	TDP1 cell noCPT 16µM, DT40 TDP1 CPT inconclusive
Cc1ccc(NC(=O)C(Cc2ccccc2)n2cccc2)cc1 (configuration not stated)	TDP1 cell noCPT 23.1µM, DT40 TDP1 CPT inconclusive
CCOC(=O)C1CCN(Cc2cc(=O)oc3cc(C)c(Cl)cc23)CC1	TDP1 cell noCPT 23µM, DT40 TDP1 CPT inconclusive
Cc1nc(-c2ccccn2)nc(SCC(=O)c2ccccc2)c1Cl	TDP1 cell noCPT inconclusive, DT40 TDP1 CPT inconclusive, KB-V1 cytotox inconclusive, HT1080 IDH1KD tx inconclusive, HT1080-NT tox inconclusive
CC(=O)Nc1cccc(C(=O)NC2CCCc3c2cnn3-c2ccccc2F)c1 (configuration not stated)	none
Cc1cccc(NC(=S)/N=C(\N)Nc2nc(C)c3ccccc3n2)c1	TDP1 cell noCPT inconclusive, DT40 TDP1 CPT 18µM, KB-V1 cytotox inconclusive, KB-3-1 tox inconclusive
CCC(=O)c1ccc(OCC(=O)Nc2cccc(S(=O)(=O)N3CCCCCC3)c2)cc1	TDP1 cell noCPT 5.2µM, DT40 TDP1 CPT 7.3µM
CC(C)NC(=O)N(C)C[C@H]1Oc2cc(Br)ccc2S(=O)(=O)N([C@H](C)CO)C[C@H]1C	KB-3-1 tox inconclusive
COc1ccc(OC)c(CCNC(=O)c2cnn(-c3ccccc3)c2-n2cccc2)c1	TDP1 cell noCPT 1.8µM, DT40 TDP1 CPT 23µM (no result: HT1080 IDH1KD tx, HT1080-NT tox)
O=C(c1cc(-c2cccnc2)nc2ccccc12)N1CCN(S(=O)(=O)c2cccs2)CC1	TDP1 cell noCPT 23µM, DT40 TDP1 CPT inconclusive
CC1C(=O)N(Cc2cn(CCC3OCCCO3)nn2)CCS(=O)(=O)N1Cc1ccc(-c2ccccc2)cc1 (configuration not stated)	TDP1 cell noCPT 16µM, DT40 TDP1 CPT inconclusive
CCOC(=O)Nc1ccc2c(CN3C(=O)NC(CC)(CC)C3=O)cc(=O)oc2c1	TDP1 cell noCPT inconclusive, DT40 TDP1 CPT inconclusive
O=C(Nc1nnc(CSCc2ccc(Cl)cc2)s1)c1cccc([N+](=O)[O-])c1	TDP1 cell noCPT inconclusive
O=C(O)CC/C(=N/Nc1ccc([N+](=O)[O-])cc1)C(=O)O	HT1080 IDH1KD tx 5.8µM, HT1080-NT tox 1.6µM
C[C@@]12C(=O)OC(=O)[C@@]1(C)[C@@H]1CC[C@@H]2O1	TDP1 cell noCPT 30µM, DT40 TDP1 CPT 30µM (no result: KB-V1 cytotox, HT1080 IDH1KD tx, HT1080-NT tox, KB-3-1 tox)
Fc1ccc(COc2cccc(CNCc3ccncc3)c2)cc1	TDP1 cell noCPT 8.2µM, DT40 TDP1 CPT inconclusive, KB-V1 cytotox inconclusive, KB-3-1 tox inconclusive
COc1ccc(NC(=O)CSc2ccccc2)c(OC)c1	TDP1 cell noCPT inconclusive
O=[N+]([O-])c1ccc(Cl)c(CN2CCN(c3ncccn3)CC2)c1	none
Cc1cc(S(=O)(=O)N2CCCCC2)ccc1OCC(=O)Nc1ccccc1	TDP1 cell noCPT inconclusive, DT40 TDP1 CPT inconclusive (no result: KB-V1 cytotox, KB-3-1 tox)
COc1ccc(-c2c(NC(=O)c3ccco3)n(C)c3ccccc3c2=O)cc1	none
CN(CC(=O)Nc1ccc(Cl)c(C(F)(F)F)c1)C(=O)c1cccnc1Sc1ccccc1	TDP1 cell noCPT inconclusive, DT40 TDP1 CPT inconclusive
COc1ccc(CC(=O)Nc2cc(S(=O)(=O)N3CCOCC3)ccc2N2CCOCC2)cc1	none
COC(=O)Nc1ccc2c(c1)N(C(=O)CCN1CCN3CCCC3C1)c1ccccc1S2 (configuration not stated)	TDP1 cell noCPT inconclusive, DT40 TDP1 CPT 13µM
O=C(CSc1nc2ccccc2c(=O)[nH]1)Nc1ccccc1N1CCOCC1	KB-V1 cytotox inconclusive
CN(C(=O)c1ccc(NC(=O)Cc2cccc(NC(=O)C3CCN(C(=O)CCc4ccccc4)CC3)c2)cc1)C1CCCC1	TDP1 cell noCPT inconclusive, DT40 TDP1 CPT inconclusive
CC(C)NC(=O)C1Cc2c(-c3ccccc3Oc3ccccc3)ccnc2O1 (configuration not stated)	TDP1 cell noCPT inconclusive, DT40 TDP1 CPT inconclusive
COc1ccc(-c2csc(NC(=O)CCNC(=O)c3ccco3)n2)cc1OC	TDP1 cell noCPT 16.4µM, DT40 TDP1 CPT inconclusive
COCCCNC(=O)CN1C(=O)/C(=C/c2ccccc2)Sc2ccccc21	TDP1 cell noCPT 14.6µM, DT40 TDP1 CPT inconclusive, KB-V1 cytotox inconclusive, HT1080-NT tox inconclusive
Cc1cc(C)c(SSc2nnnn2-c2ccccc2)c(C)c1	TDP1 cell noCPT inconclusive, DT40 TDP1 CPT inconclusive
CC(C)C[C@H]1CNC(=O)C(=O)N1C[C@@H]1CCCN1C[C@H](Cc1ccccc1)N1C[C@H](CC(C)C)N(CCc2ccccc2)C(=O)C1=O	TDP1 cell noCPT inconclusive, DT40 TDP1 CPT inconclusive, KB-3-1 tox inconclusive
COc1ccc(OC)c(C=Cc2ccc([N+](=O)[O-])cc2)c1	TDP1 cell noCPT inconclusive
COc1cc2c(cc1OC)C(C)N(C(=O)c1c(-c3ccccc3)noc1C)CC2 (configuration not stated)	TDP1 cell noCPT 13µM, DT40 TDP1 CPT 18.4µM, KB-V1 cytotox 20.6µM, HT1080 IDH1KD tx 23.1µM, HT1080-NT tox inconclusive, KB-3-1 tox inconclusive
COc1ccc(C(=O)N2CCCC(Nc3ccc(F)cc3)C2)c(OC)c1 (configuration not stated)	none
COc1cccc2ccc(/C=C/c3ccc4c(c3)OCO4)nc12	TDP1 cell noCPT inconclusive, DT40 TDP1 CPT inconclusive (no result: HT1080 IDH1KD tx, HT1080-NT tox)
Clc1cccc(CSc2nnc(-c3ccccn3)n2Cc2ccco2)c1	TDP1 cell noCPT 16µM, DT40 TDP1 CPT 16µM, KB-V1 cytotox 10µM, KB-3-1 tox inconclusive
CC(=O)Nc1cc(-c2ccoc2)cn2c(-c3ccccc3)cnc12	TDP1 cell noCPT 0.92µM, DT40 TDP1 CPT 1µM
Cn1cc(-c2nnc(-c3ccccc3)o2)c2ccccc21	TDP1 cell noCPT inconclusive

Screening data from PubChem BioAssay.
